Source: PubChem BioAssay
Only some compounds are listed: those with a hit (about 5.9% of all), similar ones and a draw of the others.
HSF1 inhib = HSF1 inhibitors in luciferase reporter cells, primary screen, cell-based, NIH3T3, luminescence. AID 2098, 2009. activity change, negative = inhibition, % at 7.5 µM (by protocol). 300,000 tested, 0.77% active. NIH3T3-HGL HSE-luciferase, MG132-induced, luminescence 8 h; stronger effect = lower value;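 active = more than half of replicate wells show activity change below -50%, luminescence cut by over half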;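 note: luciferase reports HSF-1 transcriptional activity via heat shock element; 0% = median of DMSO wells and -100% = zero luminescence signal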
HSP90 refold inh = HSP90 inhibitors, primary screen, cell lysate, luminescence; Heat shock protein HSP 90 (rabbit reticulocyte lysate; luciferase refolding); Rabbit reticulocyte lysate, luciferase refolding luminescence, 3 h; inhibition, % at 5.6 µM; 290,000 tested, 0.91% active;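 active = inhibition above the screen-wide mean plus 3 SD, computed separately per campaign, cut at about 16% in these data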;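 note: 0% = DMSO wells and 100% = 60 µM geldanamycin wells; inhibitors lower the luminescence because luciferase stays unfolded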
AHR act = AHR activators, primary screen, cell-based, luminescence, luciferase reporter, human; Aryl hydrocarbon receptor (Homo sapiens), P35869; AHR-responsive luciferase reporter cells; activation, % at 5 µM; 320,000 tested, 2.5% active; in the data active = activation above about 47%;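 note: 0% = vehicle wells and 100% = reference agonist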
NR0B1 inh = DAX1 (NR0B1) inhibitors, primary screen, cell-based, HEK293, Gal4-DAX1, luciferase luminescence; AID 504766, 2011; inhibition, % at 6.75 µM; HEK293 Gal4-DAX1 luciferase reporter; 340,000 tested, 0.99% active;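 active = inhibition above the mean over all tested compounds plus 3 SD, cut at about 4.2% in these data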;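 note: 0% = DAX1-transfected cells with DMSO and 100% = empty-vector control cells with DMSO; inhibition shows as a rise in luminescence from relieved DAX1 repression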
Target sequence (P51843 207-470 limits assumed): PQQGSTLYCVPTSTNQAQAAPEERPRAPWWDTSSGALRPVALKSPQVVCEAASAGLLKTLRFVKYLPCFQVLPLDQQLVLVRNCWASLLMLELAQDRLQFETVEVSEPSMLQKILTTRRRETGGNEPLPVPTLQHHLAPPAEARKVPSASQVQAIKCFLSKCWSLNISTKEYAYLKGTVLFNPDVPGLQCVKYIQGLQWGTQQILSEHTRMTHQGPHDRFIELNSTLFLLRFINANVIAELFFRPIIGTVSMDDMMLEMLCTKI
GAA850 FXN act = FXN promoter activators, primary screen, cell-based, luciferase luminescence, HEK293 lucGAA850 | AID 540364, 2011 | activation, % at 6 µM | 360,000 tested, 0.56% active | HEK293 lucGAA850 FXN promoter luciferase reporter, 24 h; percent of 10 µM SAHA response;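 active = activation above the average of all compounds screened plus 3 SD, cutoff fixed separately per campaign, cut at about 7.5% in these data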;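 note: 0% = DMSO wells and 100% = 10 µM SAHA wells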
HSF1 activator = HSF-1 activators, primary screen, NIH3T3-HGL cells, MG132 stress, luminescence, single point; NIH3T3-HGL HSF-1 luciferase reporter, 8 h; 100% = twice DMSO control signal; activation, % at 9 µM; 300,000 tested, 1.7% active;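 active = mean replicate activation of at least 50% with a set share of replicates each reaching 50%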;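 note: 0% = median of the neutral control wells and 100% = twice that signal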
An asterisk follows results filed as active; . = not tested or not shown.

SMILES	HSF1 inhib	HSP90 refold inh	AHR act	NR0B1 inh	GAA850 FXN act	HSF1 activator
Cc1c(C)n(C(=O)CSc2ncn[nH]2)c2ccccc12	-7.7	0.9	-3.5	0.2	1.6	11.7
O=c1cc(-c2ccccc2)oc2ccc3ccccc3c12	.	.	.	-5.2	-7.5	.
Cc1c(CCC(=O)NCCC(=O)O)c(=O)oc2cc3occ(-c4ccccc4)c3cc12	-8.6	0.8	0.3	-0.2	-1.1	1.1
CCOC(=O)CC(=O)c1sc2c(c1N)c(=O)[nH]c(=O)n2-c1ccc(OC)cc1	-8.2	11.2	-0.8	4.3*	1.1	6.3
COc1ccc(Nc2nc(-c3cccs3)cs2)cc1	10.7	-1.2	49.2*	.	.	20.1
O=C(CN1CCN(S(=O)(=O)c2ccc(Br)cc2)CC1)N/N=C/c1ccncc1	-3.2	1.1	3.1	0.4	-2.4	-2.6
Cc1ccc(S(=O)(=O)Nc2cccc3ncccc23)s1	132.1	-0.7	20.9	-3.4	-16.6	107.7*
Cc1ccc(N=N/C(=C\O)C(=O)c2ccc(Cl)cc2)cc1	-64.3*	3.1	6.3	-2.0	3.7	-63.7
CCN(CC)C(=O)C(=O)Nc1ccc(OC)c(Cl)c1	4.3	-1.3	7.8	-0.3	0.5	4.6
CCN(CC)S(=O)(=O)c1ccc(C(C)NC(=O)C2CCCN2C(=O)c2cccs2)cc1 (stereo not given)	.	.	-0.5	0.0	-1.3	.
CCCCCCNc1nc(Cl)nc(NC(C)(C)CO)n1	-3.2	0.4	1.9	5.3*	0.8	11.5
COc1ccc(NC(=O)C[C@H]2C(=O)N(C3CCCCC3)C[C@@H]2C)cc1	.	.	.	0.7	0.6	.
Cc1sc2nc(CSc3nc4ccccc4c(=O)n3CCCN3CCOCC3)[nH]c(=O)c2c1C	40.9	-2.9	3.1	1.9	-2.7	60.9*
Cn1c(SCC(=O)NCC2CCCO2)ncc(C(=O)Nc2ccc(F)cc2)c1=O (stereo not given)	69.5	.	50.9*	-0.4	1.6	67.2*
CCOc1ccccc1-c1nc(-c2ccc(C)nc2OC)no1	22.6	-2.6	7.1	0.8	4.7	62.1*
O=C(NC1CCCCC1)C1CCCN(S(=O)(=O)c2cnc[nH]2)C1 (stereo not given)	2.4	-1.9	0.1	5.0*	-0.7	3.8
CCOc1ccc(S(=O)(=O)NCCC(=O)OC(C)C(=O)N2CCc3ccccc32)cc1 (stereo not given)	15.1	-2.8	2.3	-1.5	-2.7	56.1*
COc1ccc(/C=C/C(=O)NC(=S)N2CCN(c3ccccc3OC)CC2)cc1	-1.3	1.8	3.2	5.5*	7.1	13.5
CCN(CC)CCn1c2ccccc2c2nc3ccccc3nc21	10.4	0.6	63.6*	2.1	6.6	42.1
Cc1ccc(N2C(=O)N(CC(=O)NC(N)=O)C(=O)C2C)cc1 (stereo not given)	-69.5*	6.4	0.4	0.4	-0.1	-75.0
COc1ccc(-n2c(SCc3ccc([N+](=O)[O-])cc3)nnc2-c2ccc(C)cc2)cc1	25.6	6.0	9.0	-0.3	3.9	57.1*
CC(C(=O)N1CCCC1)N(c1ccc(Cl)cc1)S(C)(=O)=O (stereo not given)	.	.	.	-0.7	0.9	.
CCN(CC)C(=S)SCC(=O)c1ccccc1	19.2	-2.5	5.3	3.7	5.6	44.7
COc1ccc(S(=O)(=O)NCc2cccnc2)cc1NC(=O)c1ccccc1	-2.7	5.8	-0.7	5.3*	0.5	0.9
CC1CCN(C(=O)COC(=O)c2ccc(=O)n(Cc3ccccc3)n2)CC1	-3.5	.	2.8	1.3	-1.5	-6.9
SMILES	HSF1 inhib	HSP90 refold inh	AHR act	NR0B1 inh	GAA850 FXN act	HSF1 activator
O=C(CNC(=O)C(c1ccccc1)c1ccccc1)OCc1ccccc1	2.2	2.4	-0.3	-0.8	0.5	9.2
Cc1ccc2[nH]c3c(=O)n(CCCN4CCOCC4)cnc3c2c1	4.2	-2.6	24.1	0.5	0.1	1.8
CCSCCCn1[nH]c2ccccc2c1=O	.	.	.	1.1	1.4	.
Cc1ccc(SSc2cc(C)ccc2N)c(N)c1	-10.5	.	58.1*	-0.2	6.0	-12.1
Nn1c(CSc2ccccn2)nc2ccccc2c1=O	-10.6	5.2	6.4	0.6	5.2	-6.9
Cn1c(N2CCOCC2)nc(-c2ccccc2)c1-c1ccccc1	-71.1*	-2.1	0.6	-1.4	0.4	-76.9
Cc1ccc2[nH]c(=O)c(CN(C(=O)c3cccc([N+](=O)[O-])c3)C(C)C)cc2c1	-56.7*	-2.4	8.8	-2.1	0.8	-66.0
CN(N=O)c1ccc(C=C2C=Cc3ccccc32)cc1	.	.	.	5.0*	2.8	.
Cc1oc2ccc(OCC(N)=O)cc2c1C(=O)OC(C)C	-10.8	4.3	58.8*	-0.3	0.5	3.7
COc1ccccc1Oc1ccc(-c2cnc3ccccc3n2)cc1[N+](=O)[O-]	4.5	5.2	55.5*	.	-1.4	-4.6
Cc1ccc2nc(SCC(=O)Nc3ccc(F)cc3F)[nH]c2c1	10.7	0.7	71.2*	-0.1	2.9	-1.1
COCCn1c(-c2ccc(-c3ccc([N+](=O)[O-])cc3Br)o2)nc2c1c(=O)[nH]c(=O)n2CC(C)C	3.5	0.3	4.2	-0.6	1.7	22.4
Cc1sc2ncnc(N3CCC(C(=O)Nc4ccc(Br)cc4Br)CC3)c2c1C	3.5	.	-0.3	0.3	1.1	23.2
CCn1c(=O)cc(SCC(=O)N2CCN(C3CCCCC3)CC2)c2ccccc21	29.6	6.9	36.8	2.5	0.6	61.7*
CNC(=O)C1=C(C)Nc2nc3ccccc3n2C1c1ccc(F)cc1 (stereo not given)	6.7	0.2	6.2	2.0	-1.7	7.0
Cc1cc(C(=O)CSc2nc(N)cc(=O)[nH]2)c(C)n1CC1CCCO1 (stereo not given)	.	.	0.8	-1.8	0.7	.
Cn1cc(/C=N/NC(=O)c2ccccc2O)c2ccccc21	-9.6	0.1	37.8	0.1	3.7	4.2
COc1ccc(NC(=O)c2cc3ccccc3cc2OC)cc1OC	12.0	-0.3	4.6	1.3	4.7	31.0
O=S(=O)(Nc1nc2ccccc2nc1N1CCc2ccccc2C1)c1ccc(Cl)cc1	19.7	-4.8	63.3*	0.3	4.7	57.2*
CCN(CC)CCNC(=O)c1ccc(-n2c(C)cc3c2CCCC3=O)cc1	-9.4	-4.2	0.8	-0.4	2.2	-5.6
Cc1ccc2c(CN3CCC(C)CC3)cc(=O)oc2c1C	23.9	2.8	.	0.3	2.9	54.1*
Nn1c(COc2cccc(Cl)c2)nc2ccccc2c1=O	6.1	-2.0	57.9*	1.4	4.2	22.1
CCOC(=O)CNc1c(-c2ccc(O)cc2)nc2ccc(Cl)cn12	61.8	-1.6	3.8	0.3	2.4	72.4*
COc1ccccc1C(=O)N/N=C/c1ccc(Cl)s1	22.1	-4.1	48.8*	-0.3	4.0	21.0
